# Columns and labels:
# [1] = target: Tyrosine-protein kinase receptor UFO (Homo sapiens) (UniProt P30530); conditions: at 1 µM
# [2] = target: Tyrosine-protein kinase Blk (Homo sapiens) (UniProt P51451); conditions: at 0.1 µM
# [3] = target: Tyrosine-protein kinase Blk (Homo sapiens) (UniProt P51451); conditions: at 1 µM
# [4] = target: T1, Cytoplasmic tyrosine-protein kinase BMX (Homo sapiens) (UniProt P51813); conditions: at 0.1 µM
# T1 sequence (whole entry): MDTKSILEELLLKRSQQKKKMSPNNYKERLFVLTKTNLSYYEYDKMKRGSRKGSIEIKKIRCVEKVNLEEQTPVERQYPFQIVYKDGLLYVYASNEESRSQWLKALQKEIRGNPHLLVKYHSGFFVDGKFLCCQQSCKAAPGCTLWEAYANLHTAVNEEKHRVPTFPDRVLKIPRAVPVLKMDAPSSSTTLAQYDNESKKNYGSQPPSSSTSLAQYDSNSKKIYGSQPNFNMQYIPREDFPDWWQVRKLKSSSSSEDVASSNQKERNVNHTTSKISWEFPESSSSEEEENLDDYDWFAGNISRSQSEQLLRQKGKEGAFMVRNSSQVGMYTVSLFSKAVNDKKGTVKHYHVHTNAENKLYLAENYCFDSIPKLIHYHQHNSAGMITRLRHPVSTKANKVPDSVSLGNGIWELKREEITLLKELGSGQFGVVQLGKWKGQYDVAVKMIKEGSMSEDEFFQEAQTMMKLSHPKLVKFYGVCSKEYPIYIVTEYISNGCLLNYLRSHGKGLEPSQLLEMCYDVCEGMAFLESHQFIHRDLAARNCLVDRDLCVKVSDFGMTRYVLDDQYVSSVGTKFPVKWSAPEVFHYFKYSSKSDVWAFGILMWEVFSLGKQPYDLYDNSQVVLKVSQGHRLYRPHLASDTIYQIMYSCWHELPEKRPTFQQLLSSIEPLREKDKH
# [5] = target: T1, Cytoplasmic tyrosine-protein kinase BMX (Homo sapiens); conditions: at 1 µM
# [6] = target: Protein-tyrosine kinase 6 (Homo sapiens) (UniProt Q13882); conditions: at 0.1 µM
# Protein-tyrosine kinase 6 (Homo sapiens), sequence (Q13882 whole entry, looked up): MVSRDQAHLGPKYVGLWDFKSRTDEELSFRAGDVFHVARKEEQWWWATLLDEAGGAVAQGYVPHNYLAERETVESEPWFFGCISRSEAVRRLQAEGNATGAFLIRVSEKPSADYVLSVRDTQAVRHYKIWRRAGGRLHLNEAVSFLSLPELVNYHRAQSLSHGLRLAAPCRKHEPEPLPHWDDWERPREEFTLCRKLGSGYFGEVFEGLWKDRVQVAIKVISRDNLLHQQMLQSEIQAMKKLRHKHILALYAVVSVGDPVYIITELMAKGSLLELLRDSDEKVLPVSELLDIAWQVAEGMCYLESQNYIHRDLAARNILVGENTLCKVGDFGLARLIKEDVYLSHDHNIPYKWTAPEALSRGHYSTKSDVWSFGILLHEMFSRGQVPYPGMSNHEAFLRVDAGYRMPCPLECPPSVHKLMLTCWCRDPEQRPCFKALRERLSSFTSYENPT
# [7] = target: Protein-tyrosine kinase 6 (Homo sapiens) (UniProt Q13882); conditions: at 1 µM
# [8] = target: Tyrosine-protein kinase BTK (Homo sapiens) (UniProt Q06187); conditions: at 0.1 µM
# [9] = target: Tyrosine-protein kinase BTK (Homo sapiens) (UniProt Q06187); conditions: at 1 µM
# [10] = target: Tyrosine-protein kinase CSK (Homo sapiens) (UniProt P41240); conditions: at 0.1 µM
# [11] = target: Tyrosine-protein kinase CSK (Homo sapiens) (UniProt P41240); conditions: at 1 µM
# [12] = target: T2, Discoidin domain-containing receptor 2 (Homo sapiens) (UniProt Q16832); conditions: at 0.1 µM
# T2 sequence (whole entry): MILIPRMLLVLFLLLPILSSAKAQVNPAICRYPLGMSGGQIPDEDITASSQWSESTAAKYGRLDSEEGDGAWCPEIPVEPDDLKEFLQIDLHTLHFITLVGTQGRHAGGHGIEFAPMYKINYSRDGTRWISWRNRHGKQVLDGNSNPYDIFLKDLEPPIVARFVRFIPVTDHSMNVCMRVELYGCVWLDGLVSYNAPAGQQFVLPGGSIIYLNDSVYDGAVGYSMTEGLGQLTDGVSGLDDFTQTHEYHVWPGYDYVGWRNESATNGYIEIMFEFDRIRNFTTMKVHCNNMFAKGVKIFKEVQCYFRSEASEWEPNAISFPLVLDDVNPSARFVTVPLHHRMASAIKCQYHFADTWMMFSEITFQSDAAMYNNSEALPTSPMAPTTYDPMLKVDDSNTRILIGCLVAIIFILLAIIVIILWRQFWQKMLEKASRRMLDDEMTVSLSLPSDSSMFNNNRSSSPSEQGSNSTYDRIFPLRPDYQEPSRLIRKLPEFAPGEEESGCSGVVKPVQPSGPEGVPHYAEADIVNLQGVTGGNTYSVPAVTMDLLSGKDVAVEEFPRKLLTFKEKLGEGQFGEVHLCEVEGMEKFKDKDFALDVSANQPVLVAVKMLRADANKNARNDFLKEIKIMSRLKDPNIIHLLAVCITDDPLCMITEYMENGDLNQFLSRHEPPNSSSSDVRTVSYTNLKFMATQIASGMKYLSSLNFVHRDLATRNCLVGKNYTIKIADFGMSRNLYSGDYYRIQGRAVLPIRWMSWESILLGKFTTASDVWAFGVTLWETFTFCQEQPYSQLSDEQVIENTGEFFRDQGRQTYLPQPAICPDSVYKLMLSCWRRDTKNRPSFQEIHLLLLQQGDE
# [13] = target: T2, Discoidin domain-containing receptor 2 (Homo sapiens); conditions: at 1 µM
# [14] = target: Epidermal growth factor receptor (Homo sapiens) (UniProt P00533); conditions: at 0.1 µM
# [15] = target: Epidermal growth factor receptor (Homo sapiens) (UniProt P00533); conditions: at 1 µM
# [16] = system: Epidermal growth factor receptor (Homo sapiens), P00533 [L858R]; conditions: at 0.1 µM
# Epidermal growth factor receptor (Homo sapiens), P00533 [L858R], sequence (P00533 whole entry L858R): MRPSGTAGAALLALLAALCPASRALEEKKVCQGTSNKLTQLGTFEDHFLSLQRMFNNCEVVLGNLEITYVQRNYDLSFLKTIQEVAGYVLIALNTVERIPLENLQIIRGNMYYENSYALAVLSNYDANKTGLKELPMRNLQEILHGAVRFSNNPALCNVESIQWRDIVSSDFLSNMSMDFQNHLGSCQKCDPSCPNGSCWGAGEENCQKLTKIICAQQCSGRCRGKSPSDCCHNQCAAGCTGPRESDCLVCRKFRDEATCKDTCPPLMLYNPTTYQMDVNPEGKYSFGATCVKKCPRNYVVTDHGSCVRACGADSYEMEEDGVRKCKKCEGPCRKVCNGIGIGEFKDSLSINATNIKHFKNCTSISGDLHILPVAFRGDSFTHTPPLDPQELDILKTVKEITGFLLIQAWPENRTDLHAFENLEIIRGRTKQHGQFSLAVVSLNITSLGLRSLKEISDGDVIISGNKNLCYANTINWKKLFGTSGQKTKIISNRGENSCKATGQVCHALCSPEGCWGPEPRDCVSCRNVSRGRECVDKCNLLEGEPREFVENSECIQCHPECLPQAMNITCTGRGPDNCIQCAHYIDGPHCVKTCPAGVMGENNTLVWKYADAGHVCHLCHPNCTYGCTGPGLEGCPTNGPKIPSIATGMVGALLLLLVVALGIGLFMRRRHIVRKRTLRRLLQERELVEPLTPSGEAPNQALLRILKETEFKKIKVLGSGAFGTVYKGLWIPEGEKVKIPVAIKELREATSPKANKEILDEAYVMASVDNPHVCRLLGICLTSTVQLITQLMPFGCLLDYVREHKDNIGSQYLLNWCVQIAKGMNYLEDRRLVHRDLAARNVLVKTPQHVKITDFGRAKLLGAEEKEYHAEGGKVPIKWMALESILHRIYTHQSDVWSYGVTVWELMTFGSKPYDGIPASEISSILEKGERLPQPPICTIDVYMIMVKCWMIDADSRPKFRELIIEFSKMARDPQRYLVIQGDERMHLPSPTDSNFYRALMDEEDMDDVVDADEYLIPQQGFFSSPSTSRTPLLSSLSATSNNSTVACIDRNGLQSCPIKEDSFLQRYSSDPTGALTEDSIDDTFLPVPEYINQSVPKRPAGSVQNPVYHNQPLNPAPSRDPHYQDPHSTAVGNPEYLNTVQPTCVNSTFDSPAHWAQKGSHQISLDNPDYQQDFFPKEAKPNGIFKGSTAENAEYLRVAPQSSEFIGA
# [17] = system: Epidermal growth factor receptor (Homo sapiens), P00533 [L858R]; conditions: at 1 µM
# [18] = system: Epidermal growth factor receptor (Homo sapiens), P00533 [L861Q]; conditions: at 0.1 µM
# Epidermal growth factor receptor (Homo sapiens), P00533 [L861Q], sequence (P00533 whole entry L861Q): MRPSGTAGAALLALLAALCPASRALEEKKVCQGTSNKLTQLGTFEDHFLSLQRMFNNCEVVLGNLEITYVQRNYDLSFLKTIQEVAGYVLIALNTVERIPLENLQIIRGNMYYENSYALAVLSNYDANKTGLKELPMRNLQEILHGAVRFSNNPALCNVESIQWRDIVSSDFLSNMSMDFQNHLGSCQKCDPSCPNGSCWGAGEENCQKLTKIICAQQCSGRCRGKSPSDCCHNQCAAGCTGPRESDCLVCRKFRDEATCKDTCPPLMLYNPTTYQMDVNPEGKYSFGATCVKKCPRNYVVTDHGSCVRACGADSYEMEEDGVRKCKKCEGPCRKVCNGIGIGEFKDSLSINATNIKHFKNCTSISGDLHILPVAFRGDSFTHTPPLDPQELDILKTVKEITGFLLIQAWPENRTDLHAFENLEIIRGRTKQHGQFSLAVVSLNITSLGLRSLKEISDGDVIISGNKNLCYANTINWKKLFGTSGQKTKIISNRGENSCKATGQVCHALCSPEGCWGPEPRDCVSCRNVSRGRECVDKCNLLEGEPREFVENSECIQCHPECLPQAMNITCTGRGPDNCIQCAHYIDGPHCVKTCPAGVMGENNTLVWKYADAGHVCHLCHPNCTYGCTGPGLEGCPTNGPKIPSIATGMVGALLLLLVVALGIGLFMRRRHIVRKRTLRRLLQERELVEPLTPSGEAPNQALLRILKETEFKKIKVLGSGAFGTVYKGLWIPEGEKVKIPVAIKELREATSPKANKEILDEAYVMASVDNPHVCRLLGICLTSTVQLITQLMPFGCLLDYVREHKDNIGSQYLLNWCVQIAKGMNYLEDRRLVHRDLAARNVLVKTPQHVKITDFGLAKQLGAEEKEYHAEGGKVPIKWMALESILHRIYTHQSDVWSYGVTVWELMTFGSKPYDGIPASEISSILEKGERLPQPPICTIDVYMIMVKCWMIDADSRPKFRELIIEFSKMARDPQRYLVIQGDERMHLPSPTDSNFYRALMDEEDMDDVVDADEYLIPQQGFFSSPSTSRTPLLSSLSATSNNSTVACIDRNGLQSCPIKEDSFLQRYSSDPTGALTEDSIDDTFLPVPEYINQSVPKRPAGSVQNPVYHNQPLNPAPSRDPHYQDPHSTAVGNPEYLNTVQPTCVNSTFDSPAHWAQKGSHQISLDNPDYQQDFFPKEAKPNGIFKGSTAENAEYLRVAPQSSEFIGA
# [19] = system: Epidermal growth factor receptor (Homo sapiens), P00533 [L861Q]; conditions: at 1 µM
# [20] = system: Epidermal growth factor receptor (Homo sapiens), P00533 [T790M]; conditions: at 0.1 µM
# Epidermal growth factor receptor (Homo sapiens), P00533 [T790M], sequence (P00533 whole entry T790M): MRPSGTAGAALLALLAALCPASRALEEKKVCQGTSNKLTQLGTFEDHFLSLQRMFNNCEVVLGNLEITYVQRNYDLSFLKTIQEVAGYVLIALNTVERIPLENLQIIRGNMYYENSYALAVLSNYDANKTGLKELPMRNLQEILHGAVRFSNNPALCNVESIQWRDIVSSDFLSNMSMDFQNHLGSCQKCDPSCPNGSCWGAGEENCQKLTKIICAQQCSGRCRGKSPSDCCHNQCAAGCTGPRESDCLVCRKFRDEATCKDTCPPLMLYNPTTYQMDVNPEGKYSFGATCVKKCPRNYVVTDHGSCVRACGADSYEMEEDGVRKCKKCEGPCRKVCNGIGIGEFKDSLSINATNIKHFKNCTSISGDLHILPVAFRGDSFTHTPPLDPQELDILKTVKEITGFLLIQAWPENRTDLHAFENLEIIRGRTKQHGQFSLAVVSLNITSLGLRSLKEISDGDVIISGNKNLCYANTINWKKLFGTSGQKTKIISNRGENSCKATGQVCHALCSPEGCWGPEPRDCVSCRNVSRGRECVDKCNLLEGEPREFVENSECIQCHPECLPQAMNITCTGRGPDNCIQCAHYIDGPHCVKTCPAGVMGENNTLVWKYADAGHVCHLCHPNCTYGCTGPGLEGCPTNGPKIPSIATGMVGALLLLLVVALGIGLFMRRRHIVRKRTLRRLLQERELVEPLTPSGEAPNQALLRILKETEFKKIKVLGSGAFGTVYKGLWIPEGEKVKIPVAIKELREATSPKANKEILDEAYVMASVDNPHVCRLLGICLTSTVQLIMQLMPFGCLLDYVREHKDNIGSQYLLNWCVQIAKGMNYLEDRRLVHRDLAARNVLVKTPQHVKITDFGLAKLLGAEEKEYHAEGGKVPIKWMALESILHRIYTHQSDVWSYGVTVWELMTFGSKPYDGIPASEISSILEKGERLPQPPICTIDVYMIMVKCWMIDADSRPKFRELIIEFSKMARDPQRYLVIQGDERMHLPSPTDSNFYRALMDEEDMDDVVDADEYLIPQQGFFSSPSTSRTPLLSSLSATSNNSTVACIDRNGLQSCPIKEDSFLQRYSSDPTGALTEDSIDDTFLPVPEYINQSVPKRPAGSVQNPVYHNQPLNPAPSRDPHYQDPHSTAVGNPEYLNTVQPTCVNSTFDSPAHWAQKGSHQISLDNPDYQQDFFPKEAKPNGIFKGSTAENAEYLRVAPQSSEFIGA
# Tyrosine-protein kinase receptor UFO (Homo sapiens), sequence (P30530 whole entry): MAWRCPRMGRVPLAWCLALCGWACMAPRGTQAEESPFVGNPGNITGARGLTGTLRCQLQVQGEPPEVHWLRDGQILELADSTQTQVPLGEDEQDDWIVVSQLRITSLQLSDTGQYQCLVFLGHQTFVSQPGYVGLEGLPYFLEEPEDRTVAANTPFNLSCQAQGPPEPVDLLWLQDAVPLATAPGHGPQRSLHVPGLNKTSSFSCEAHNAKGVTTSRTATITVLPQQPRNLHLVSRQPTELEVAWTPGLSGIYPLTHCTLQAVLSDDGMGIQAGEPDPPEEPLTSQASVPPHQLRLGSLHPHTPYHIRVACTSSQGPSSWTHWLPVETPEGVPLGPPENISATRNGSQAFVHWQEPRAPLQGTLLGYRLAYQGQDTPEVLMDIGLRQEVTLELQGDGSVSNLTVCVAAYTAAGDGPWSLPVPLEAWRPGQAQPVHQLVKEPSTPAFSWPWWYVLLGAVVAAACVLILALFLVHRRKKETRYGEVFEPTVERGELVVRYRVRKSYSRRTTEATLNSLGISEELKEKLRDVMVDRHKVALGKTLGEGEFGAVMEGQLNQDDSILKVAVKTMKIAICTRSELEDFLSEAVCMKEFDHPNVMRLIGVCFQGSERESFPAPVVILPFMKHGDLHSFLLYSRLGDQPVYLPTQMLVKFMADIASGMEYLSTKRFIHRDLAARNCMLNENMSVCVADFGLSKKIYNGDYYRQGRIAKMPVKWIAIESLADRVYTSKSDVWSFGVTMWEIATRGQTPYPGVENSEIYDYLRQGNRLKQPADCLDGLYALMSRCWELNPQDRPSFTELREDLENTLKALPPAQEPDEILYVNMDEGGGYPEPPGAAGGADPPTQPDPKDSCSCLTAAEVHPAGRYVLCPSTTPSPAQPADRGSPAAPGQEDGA
Structure (SMILES),inhibition [1] [%],inhibition [2] [%],inhibition [3] [%],inhibition [4] [%],inhibition [5] [%],inhibition [6] [%],inhibition [7] [%],inhibition [8] [%],inhibition [9] [%],inhibition [10] [%],inhibition [11] [%],inhibition [12] [%],inhibition [13] [%],inhibition [14] [%],inhibition [15] [%],inhibition [16] [%],inhibition [17] [%],inhibition [18] [%],inhibition [19] [%],inhibition [20] [%]
COc1cc(Nc2nccc(Nc3ccc4c(C)n[nH]c4c3)n2)cc(OC)c1OC,1.16,12.7,69.3,17.5,64.8,11.1,55.4,7.82,34.9,21,67.9,9.87,43.1,8,22.2,3.36,29.9,2.9,15.6,1.4
c1ccc(COc2ccc(Nc3ncnc4ccc(-c5ccco5)cc34)cc2)cc1,2.06,1.56,3.68,-1,2.02,1.6,2.35,0.63,1.73,0.39,1.89,0.26,1.14,64.3,86.1,9.89,39.4,22.1,36.1,1.47
CCCN(CCS(C)(=O)=O)Cc1ccc(-c2ccc3ncnc(Nc4ccc(OCc5cccc(F)c5)c(Cl)c4)c3c2)o1,-0.23,1.35,4,0.94,3.89,4.08,7.54,-0.01,0.03,1.98,5.5,1.06,1.68,77.6,78.4,53.4,95,53,88.2,2.23
CNC(=O)c1cncc(/C=C/c2ccccc2Cl)c1,-0.52,3.84,4.55,1.47,8.42,0.17,10,1.39,2.01,0.04,6,-0.31,6.62,2.35,6.18,1.57,10.9,1.06,7.25,-0.23
COc1cccc(-n2ncc3c(N/N=C/c4ccc(F)cc4)ncnc32)c1,-3.79,4.91,18.2,-0.31,13,4.36,5.54,1.48,1.13,3.3,11.4,1.69,4.36,0.53,7.92,11.6,34.9,5.16,12,1.96
CCN1CCC(CC(=O)Nc2n[nH]c3nnc(-c4cccc(F)c4F)cc23)CC1,0.83,3.37,3.76,1.54,1.09,2.53,1.16,0.54,1.15,-1.69,4.47,1.59,1.68,-0.65,2.31,-0.92,3.4,0.65,-0.91,-0.06
CCCN1CCC(c2ccc(Nc3nc(Nc4cc(F)ccc4C(N)=O)c4cc[nH]c4n3)c(OC)c2)CC1,66,3.5,8.52,3.68,6.36,13.5,64.8,-1.53,-1.71,1.38,6.03,0.6,3.39,8.69,40.3,5.44,46.4,6.31,28.4,30.4
